Laboratory results as given in PubChem BioAssay (EPA / NIEHS).
Active and inactive are the calls of the source. Rule for the calls: active = hit-call score of the fitted dose curve at least 0.9, where 1 is the maximum; inconclusive = response in the unintended direction; inactive = score below 0.9.

biological target: Estrogen receptor (Homo sapiens) (UniProt P03372); experiment: OT_ER_ERaERa_1440: Odyssey Thera (OT) 24-hour HEK293T Protein-Complementation Assay for Estrogen Receptor-alpha/-alpha Homodimer (AID 2283349);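 note: hits raise fluorescence above DMSO for agonists and antagonists alike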
Method in brief: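 Stably transfected HEK293T; ERα LBD homodimer PCA. 24 h dosing, fluorescence intensity read, gain-of-signal vs DMSO.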

Chain of Estrogen receptor (Homo sapiens) (P03372 whole entry, looked up, the tested form may be a part): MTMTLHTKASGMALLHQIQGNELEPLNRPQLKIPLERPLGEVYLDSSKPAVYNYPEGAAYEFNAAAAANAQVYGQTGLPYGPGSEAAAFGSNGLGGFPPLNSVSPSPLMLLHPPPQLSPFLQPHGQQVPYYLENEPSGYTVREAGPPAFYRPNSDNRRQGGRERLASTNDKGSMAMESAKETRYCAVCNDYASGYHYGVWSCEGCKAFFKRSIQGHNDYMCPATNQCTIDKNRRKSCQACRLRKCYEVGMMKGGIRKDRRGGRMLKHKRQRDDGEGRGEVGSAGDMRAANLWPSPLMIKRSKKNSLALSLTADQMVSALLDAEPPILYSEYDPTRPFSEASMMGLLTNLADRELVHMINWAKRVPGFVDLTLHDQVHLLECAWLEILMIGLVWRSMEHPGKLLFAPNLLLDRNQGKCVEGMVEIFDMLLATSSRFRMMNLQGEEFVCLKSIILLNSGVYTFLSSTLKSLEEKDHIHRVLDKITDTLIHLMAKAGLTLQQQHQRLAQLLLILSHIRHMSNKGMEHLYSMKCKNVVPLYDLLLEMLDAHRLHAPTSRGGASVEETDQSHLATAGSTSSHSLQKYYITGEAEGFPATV

outcome, inactive:
CCCCCCCCC=O
CC(=O)C=CC1=C(C)CCCC1(C)C
NC(=O)Nc1ccc(Cl)cc1
CC(=O)OCCOC(C)=O
O=Nc1ccc(Nc2ccccc2)cc1
CCCCCCCCCC=O
NCCCN1CCOCC1
CN(C)CCCN
CC(C)(C)C(=O)c1ccccc1
BrC1CCC(Br)C(Br)CCC(Br)C(Br)CCC1Br (configuration not stated)
Cc1ccc(S)cc1
CC(C)c1cccc(O)c1
CCC/C=C/C=O
OCCN1CCNCC1
CCCCCCCCCCCCCC(=O)O
O=C1c2ccccc2C(=O)N1SC1CCCCC1
CC(=O)OCCC(C)CC(C)(C)C (configuration not stated)
CCCCCCCCCCCCCCCC(=O)OC[C@H](O)[C@H]1OC(=O)C(O)=C1O
OCCOCCOCCOCCO
CCCCOCCOCCOCCOCCO
CC1COc2ccccc2N1C(=O)C(Cl)Cl (configuration not stated)
CCCCCCCCC
c1ccc(CCCc2ccccn2)cc1
C=C(C)C(=O)O
CCCCc1ccc(N)cc1
CC(C)(N)CO

AC50, active:
CCN(CC)c1ccc2c(-c3ccccc3C(=O)O)c3ccc(=[N+](CC)CC)cc-3oc2c1 12.2 µM
